Experimental data: publication PMC12431657, “Discovery and mechanistic insights of dibenzoylmethane as a broad spectrum inhibitor of coronavirus” (PLOS Pathogens, 2025)
Counter-ions that a name gives are not always drawn. Like-named read-outs stand apart in the source and are kept apart here. The whole screen tested about 3,300 compounds, of which about 95 (3%) showed an effect of 50% or more. For the sample, strong results were picked, then their nearest neighbours and some compounds at random. Peptide text beside a SMILES is read from it.

Tested on: HCoV-229E
Parameters: species or system Huh-7; HTS, protection from HCoV-229E induced cell death, luminescent cell viability (CellCounting-Lite 2.0), inhibition rate
Conditions: 24 h post infection, 1 h compound pre-incubation, 10 µM, inhibitor

Row | SMILES | 229E Inhibition rate | 229E Inhibition rate (229E Inhibition rate, 24 h)
1 | COc1ccc([C@H]2OC[C@H]3[C@@H]2CO[C@H]3c2ccc(O[C@@H]3O[C@H](CO)[C@@H](O)[C@H](O)[C@H]3O)c(OC)c2)cc1OC [Phillyrin] | 0% | 
2 | COc1cc([C@@H]2[C@H]3CO[C@@]4(O)C(=O)[C@@H]2C=C([C@H]2Oc5cc(O)cc(O)c5C(=O)[C@@H]2O)[C@@H]34)ccc1O [Silydianin] | 51.4% | 
3 | COc1cc(C2Oc3ccc([C@H]4Oc5cc(O)cc(O)c5C(=O)[C@@H]4O)cc3OC2CO)ccc1O (stereo partly shown) [Isosilybin] | 0% | 
4 | COc1cc(C2Oc3cc([C@H]4Oc5cc(O)cc(O)c5C(=O)[C@@H]4O)ccc3OC2CO)ccc1O (stereo partly shown) [Silybin] | 13% | 
5 | COc1cc(O[C@@H]2O[C@H](CO[C@@H]3O[C@H](CO)[C@@H](O)[C@H](O)[C@H]3O)[C@@H](O)[C@H](O)[C@H]2O)c2c(O)c3c(=O)cc(C)oc3cc2c1 [Rubrofusarin gentiobioside] | 20.7% | 
6 | COc1cccc(CCC(=O)O)c1 [3-(3-Methoxyphenyl)propionic acid] | 21.4% | 
7 | O=CC[C@H](O)[C@H](O)CO [Thyminose] | 3.9% | 
8 | C=C[C@H]1[C@H](O[C@@H]2O[C@H](CO)[C@@H](O)[C@H](O)[C@H]2O)OC=C(C(=O)OC)[C@H]1CC(=O)O [Secoxyloganin] | 44.3% | 
9 | C[C@H](CCCC(C)(C)O)[C@H]1CC[C@H]2[C@@H]3CC=C4C[C@@H](O)CC[C@]4(C)[C@H]3CC[C@]12C [25-Hydroxycholesterol] | 3.1% | 
10 | CC(C)CCC[C@@H](C)[C@H]1CC[C@H]2[C@@H]3CC=C4C[C@@H](O)CC[C@]4(C)[C@H]3CC[C@]12C [Cholesterol] | 13.1% | 
11 | CC(C)CCC[C@](C)(O)[C@H]1CC[C@H]2[C@@H]3CC=C4C[C@@H](O)CC[C@]4(C)[C@H]3CC[C@@]21C [20(S)-Hydroxycholesterol] | 57% | 
12 | Nc1ncnc(N[C@@H]2O[C@H](CO)[C@@H](O)[C@H]2O)c1[N+](=O)[O-] [Clitocine] | 17.5% | 
13 | CC(C)=CCc1c(O[C@@H]2O[C@H](CO)[C@@H](O)[C@H](O)[C@H]2O)cc(O)c2c(=O)c(O[C@@H]3O[C@@H](C)[C@H](O)[C@@H](O)[C@H]3O)c(-c3ccc(O)cc3)oc12 [Epimedoside A] | 15.1% | 
14 | COc1cc2c(cc1OC)[C@@H](Cc1ccc(O)c(Oc3cc4c(cc3OC)CCN(C)[C@@H]4Cc3ccc(O)cc3)c1)N(C)CC2 [Liensinine (Diperchlorate)] |  | 57.2%
15 | COc1cc2c(cc1OC)[C@@H](Cc1ccc(O)c(Oc3cc4c(cc3OC)CCN(C)[C@@H]4Cc3ccc(O)cc3)c1)N(C)CC2 [Liensinine] |  | 44.3%
16 | COc1cc2c(cc1OC)[C@@H](Cc1ccc(O)c(Oc3cc4c(cc3OC)CCN(C)[C@@H]4Cc3ccc(O)cc3)c1)N(C)CC2 [Liensinine (perchlorate)] |  | 8.8%
17 | CCC1=C[C@@H]2CN3CCc4c([nH]c5ccccc45)[C@@](C(=O)OC)(C2)[C@@H]13 [Catharanthine] | 54.2% | 
18 | CC[C@]1(O)C[C@@H]2CN(CCc3c([nH]c4ccccc34)[C@@](C(=O)OC)(c3cc4c(cc3OC)N(C)[C@H]3[C@@](O)(C(=O)OC)[C@H](OC(C)=O)[C@]5(CC)C=CCN6CC[C@]43[C@@H]65)C2)C1 [Vinblastine (sulfate)] | 30.6% | 
19 | CC[C@H]1C[C@@H]2CN3CCc4c([nH]c5ccccc45)[C@](C(=O)OC)(C2)[C@H]13 [Coronaridine] | 41.8% | 
20 | C=C(C)[C@@H]1CC=C(CO)CC1 [(S)-(−)-Perillyl alcohol] | 9.9% | 
21 | C[C@H]1CC[C@@H]2[C@@H](C)[C@H]3[C@H](C[C@H]4[C@@H]5CC=C6C[C@@H](O)CC[C@]6(C)[C@H]5CC[C@]34C)N2C1 [Solanidine] | 24.2% | 
22 | C=C[C@H]1CN2CC[C@H]1C[C@@H]2[C@@H](O)c1ccnc2ccc(OC)cc12 [Quinidine hydrochloride monohydrate] |  | 48.6%
23 | C=C[C@H]1CN2CC[C@H]1C[C@H]2[C@H](O)c1ccnc2ccccc12 [Cinchonidine] | 13.4% | 
24 | C=C[C@H]1CN2CC[C@H]1C[C@@H]2[C@@H](O)c1ccnc2ccccc12 [Cinchonine] | 53.6% | 
25 | CC1(C)CCC[C@](C)([C@H]2CC[C@]3(C)[C@@H]2[C@H](O)C[C@@H]2[C@@]4(C)CC[C@H](O)C(C)(C)[C@@H]4[C@@H](O)C[C@]23C)O1 [Panaxatriol] | 15.9% | 
26 | CC(C)=CCCC(C)CCO (stereo not shown) [Citronellol] | 12.8% | 

Row | SMILES | 229E Inhibition rate | 229E Inhibition rate (229E Inhibition rate, 24 h)
27 | CC1(C)CC[C@]2(C(=O)O[C@@H]3O[C@H](CO)[C@@H](O)[C@H](O)[C@H]3O)CC[C@]3(C)C(=CC[C@@H]4[C@@]5(C)CC[C@H](O[C@@H]6O[C@H](C(=O)O)[C@@H](O)[C@H](O[C@@H]7OC[C@@H](O)[C@H](O)[C@H]7O)[C@H]6O)C(C)(C)[C@@H]5CC[C@]43C)[C@@H]2C1 [Momordin IIc] | 29.6% | 
28 | CC(=O)[C@H]1CC[C@H]2[C@@H]3CC=C4C[C@@H](OS(=O)(=O)O)CC[C@]4(C)[C@H]3CC[C@]12C [Pregnenolone monosulfate (sodium)] | 55.9% | 
29 | CC(=O)[C@H]1CC[C@H]2[C@@H]3CC=C4C[C@@H](O)CC[C@]4(C)[C@H]3CC[C@]12C [Pregnenolone] | 40.7% | 
30 | CC(C)CCC[C@@H](C)[C@H]1CC[C@H]2[C@@H]3CC=C4C[C@@H](OS(=O)(=O)O)CC[C@]4(C)[C@H]3CC[C@]12C [Cholesteryl sulfate (sodium)] | 7.6% | 
31 | CC1(C)C(=O)[C@]2(C)CC[C@H]1C2 [(-)-Fenchone] | 23.7% | 
32 | C=C1C[C@@]23CC[C@H]4[C@@](C)(CCC[C@@]4(C)C(=O)O[C@@H]4O[C@H](CO)[C@@H](O)[C@H](O[C@@H]5O[C@H](CO)[C@@H](O)[C@H](O)[C@H]5O)[C@H]4O[C@@H]4O[C@H](CO)[C@@H](O)[C@H](O)[C@H]4O)[C@@H]2CC[C@]1(O[C@@H]1O[C@H](CO)[C@@H](O)[C@H](O[C@@H]2O[C@H](CO)[C@@H](O)[C@H](O)[C@H]2O)[C@H]1O[C@@H]1O[C@H](CO)[C@@H](O)[C@H](O)[C@H]1O)C3 [Rebaudioside M] | 19.5% | 
33 | OC[C@H]1O[C@@](CO)(OC[C@@]2(O[C@H]3O[C@H](CO)[C@@H](O)[C@H](O)[C@H]3O)O[C@H](CO)[C@@H](O)[C@@H]2O)[C@@H](O)[C@@H]1O [1-Kestose] | 18.6% | 
34 | CC[C@H](C)[C@@H]1NC(=O)[C@@H]2CCCN2C(=O)[C@@H]2CCCN2C(=O)[C@@H]2CCCN2C(=O)[C@H](CC(C)C)NC(=O)CNC(=O)CNC(=O)[C@H](Cc2ccccc2)NC1=O [Heterophyllin B] (cyclo(FGGLPPPI)) | 12.9% | 
35 | CC(=O)OCc1ccccc1 [Benzyl acetate] | 50.3% | 
36 | O=C(OCc1ccccc1)c1ccccc1O [Benzyl salicylate] | 24.5% | 
37 | O=C(OCc1ccccc1)c1ccccc1 [Benzyl benzoate] | 12.5% | 
38 | C[C@H]1O[C@@H](Oc2ccc(COC(=O)CC(O)(CC(=O)OCc3ccc(O[C@@H]4O[C@H](CO)[C@@H](O)[C@H](O)[C@H]4O)cc3)C(=O)Oc3ccc(O[C@H]4O[C@H](CO)[C@@H](O)[C@H](O)[C@H]4O)cc3)cc2)[C@H](O)[C@@H](O)[C@@H]1O (stereo partly shown) [Parishin] | 9.7% | 
39 | O=C1CC(C(=O)O)c2c1oc(=O)c1cc(O)c(O)c(O)c21 (stereo not shown) [Brevifolincarboxylic acid] | 6.4% | 
40 | C[C@H]1[C@H](C)CC[C@]2(C)CC[C@]3(C)C(=CC[C@@H]4[C@@]5(C)CC[C@@H](O)[C@](C)(C(=O)O)[C@@H]5CC[C@]43C)[C@H]12 [β-Boswellic acid] | 22.5% | 
41 | CCCCCCCCCCCCCCCCCC(=O)OC [Methyl stearate] | 17.9% | 
42 | CCCCCCCCCCCCCCCCCCCCCCCC(=O)OC [Methyl tetracosanoate] | 11.5% | 
43 | CCCCCCCCCCC(=O)OC [Methyl undecanoate] | 56.2% | 
44 | C=C1C[C@@]23CC[C@H]4[C@@](C)(CCC[C@@]4(C)C(=O)O)[C@@H]2CC[C@]1(O[C@@H]1O[C@H](CO)[C@@H](O)[C@H](O[C@@H]2O[C@H](CO)[C@@H](O)[C@H](O)[C@H]2O)[C@H]1O[C@@H]1O[C@H](CO)[C@@H](O)[C@H](O)[C@H]1O)C3 [Rebaudioside B] | 36.9% | 
45 | COc1cc(/C=C/C=O)ccc1O [Coniferaldehyde] | 38.5% | 
46 | Nc1ncnc2c1ncn2[C@@H]1O[C@H](CO)C[C@H]1O [Cordycepin] | 15.3% | 
47 | Nc1ncnc2c1ncn2[C@H]1C[C@H](O)[C@@H](CO)O1 [2'-Deoxyadenosine monohydrate] |  | 8.6%
48 | Nc1ncnc2c1ncn2[C@@H]1C[C@H](CO)[C@@H](O)[C@H]1O [Aristeromycin] | 57.5% | 
49 | O=C(/C=C/c1ccccc1)c1ccccc1 [trans-Chalcone] |  | 5.4%
50 | O=C1C[C@@](O)(C(=O)O)[C@@H](C(=O)O)O1 [(-)-Hydroxycitric acid lactone] | 7.8% | 
51 | O=C(O)CCCC(O)C(=O)O (stereo not shown) [2-Hydroxyadipic acid] | 14.9% | 
52 | C[S@@+]([O-])CCCCN=C=S [(R)-sulforaphane] | 54% | 
